FBA Mtb inh – inhibitors of M. tuberculosis fructose-bisphosphate aldolase; purified M. tuberculosis FBA, fluorescence read-out; AID 588726; 360,000 tested, 2.3% active; inhibition, % at 1 µM; P9WQA3; in the data active = inhibition above about 27%;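 also: 0% = vehicle and 100% = reference inhibitor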
Target sequence (P9WQA3 whole entry, looked up): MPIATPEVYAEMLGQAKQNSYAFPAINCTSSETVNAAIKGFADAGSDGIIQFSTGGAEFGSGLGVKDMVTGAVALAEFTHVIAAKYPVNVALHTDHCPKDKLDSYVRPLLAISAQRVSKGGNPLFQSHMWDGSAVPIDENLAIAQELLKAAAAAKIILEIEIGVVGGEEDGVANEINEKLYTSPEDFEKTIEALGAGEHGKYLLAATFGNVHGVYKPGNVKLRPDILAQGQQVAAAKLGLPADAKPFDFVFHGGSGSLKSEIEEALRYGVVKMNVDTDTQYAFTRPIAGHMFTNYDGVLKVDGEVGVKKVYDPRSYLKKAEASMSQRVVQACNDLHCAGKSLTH
GDH-TPI inh – counter-screen for M. tuberculosis FBA inhibitors: GDH-TPI coupled enzymes. GDH-TPI coupled enzyme counterscreen, NADH absorbance. 360,000 tested, 1.2% active. inhibition, % at 4.8 µM. AID 588335; in the data active = inhibition above about 30%;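 also: 0% = DMSO wells and 100% = wells lacking the enzyme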
PrP UTR inh – inhibition of PrP 5' UTR reporter expression; cell-based PrP 5' UTR mRNA reporter, plate reader; inhibition, % (test concentration not listed); 340,000 tested, 0.35% active; in the data active = inhibition above about 52%; also: 0 = median of the neutral control wells
PrPC TRFRET – reduces human prion protein on the cell surface; P04156; cell surface PrPC, TR-FRET read-out; inhibition, % at 13.8 µM; 370,000 tested, 0.43% active; in the data active = inhibition above about 24%; also: 0% = median of the test wells and 100% = reference compound wells
Y pestis TopoI – Y. pestis Topo-I inhibition via cleavage products | 360,000 tested, 0.064% active | Y. pestis Topo-I cleavage product accumulation, plate reader | activity, % at 10 µM; in the data active = activity above about 50%, passing the limit was not always enough
Mtb hypoxia rep – Mtb hypoxia fluorescent reporter inhibition; 300,000 tested, 0.1% active; fluorescence inhibition, % (concentration not given with the values); M. tuberculosis hypoxia-regulated fluorescent reporter, fluorescence; in the data active = fluorescence inhibition mostly above about 23%, no sharp cut-off; inactive = mostly below about 17%
Numbers without * were called inactive; nt = not tested or not shown; + = active, no number. Compounds with a hit are over-represented: about 3.8% of the library has one in this group of screens.

SMILES	FBA Mtb inh	GDH-TPI inh	PrP UTR inh	PrPC TRFRET	Y pestis TopoI	Mtb hypoxia rep
Cc1cc(-c2ccccc2)c2c3c(cn2n1)c(=O)n(C)c(=O)n3C	1	3	-11	2	6	2
Cc1c(OCC(=O)N[C@@H](Cc2ccccc2)C(=O)O)ccc2c3c(c(=O)oc12)CCC3	26	11	-22	7	2	nt
O=C(NN=Cc1ccc(OC(F)F)cc1)c1cc[n+]([O-])cc1	nt	nt	nt	nt	nt	9
COc1cccc(-c2cc(C(=O)NCC3CCCO3)c3ccccc3n2)c1 (stereo unspecified)	-6	8	-8	2	2	10
Cc1[nH]n2c(=O)c3c(nc2c1-c1ccc(Cl)cc1)CCC3	6	11	-11	nt	-3	-5
N#C/C(=C/c1ccc(CNS(=O)(=O)c2ccccc2)o1)C(=O)NCc1ccccc1	0	30	-36	-1	-2	1
Cc1ccc(C(=O)NC(C)CN2C3=NCC(Cc4ccccc4)N3CC2Cc2ccc(O)cc2)cc1Br (stereo unspecified)	nt	nt	nt	nt	nt	-1
Cn1cc(CNC(=O)c2cc(-c3ccccc3)nc3ccc(Br)cc23)cn1	-1	4	-9	-1	29	5
CCOCCCn1c(=NC(=O)c2ccco2)c(C(=O)OCC)cc2c(=O)n3cccc(C)c3nc21	+	17	-16	-12	-3	13
COc1cc(C2CC(=O)Oc3cc4c(cc32)OCO4)cc(OC)c1OC (stereo unspecified)	0	13	-13	-5	5	4
COc1cc(OC)cc(C(=O)NC(C(=O)Nc2nc(-c3ccc(F)c(F)c3)cs2)C(C)C)c1 (stereo unspecified)	nt	nt	nt	nt	nt	0
Cc1ccc(OCC(=O)NN=Cc2ccccc2)c([N+](=O)[O-])c1	nt	nt	nt	nt	nt	-5
Cc1ccccc1/C=C1\OC(=O)c2ccccc21	17	26	-16	-2	9	2
O=C1C=CC2(O[C@H](c3ccccc3)[C@@H](c3ccccc3)O2)[C@H](Sc2ccccc2O)C1	-1	1	36	89*	23	nt
NNc1nc(-c2ccccc2)c2ccccc2n1	0	13	11	-3	-2	10
CN(C)/C=N/c1ncc(C(=O)c2ccc(-c3ccccc3)cc2)s1	-1	34*	-13	3	-5	nt
Cc1ccc(C)c(NC(=O)/C(C#N)=C/c2ccc[nH]2)c1	-3	31*	-2	-7	-2	6
CN1C(=O)C2C(C1=O)C(c1cccc(Br)c1)N1C(=O)c3ccccc3NC(=O)C21 (stereo unspecified)	nt	nt	nt	nt	nt	4
COc1ccc(-c2cc(=NCC(=O)O)c3ccccc3o2)cc1	+	28	-19	nt	-15	7
COc1ccc(CNC(=O)CCc2cc(OC)c(OC)c(OC)c2)cc1	-1	2	-16	-2	1	8
O=C(NN=C(CC(=O)c1cccs1)C(F)(F)F)c1cccnc1	nt	nt	nt	nt	nt	12
COc1ccccc1C(=O)OCC#CCSc1nnc(-c2cccc3ccccc23)o1	6	7	-26	-3	52*	25
Cc1c(C(=O)N2CCOCC2)sc(NC(=O)c2ccc3c(c2)OCO3)c1C#N	-2	45*	-38	-4	-2	5
Cc1cccc(OCC(=O)Nc2ccc3c(C)cc(=O)oc3c2)c1	15	15	-13	10	4	-7
NS(=O)(=O)c1ccc(NNC(=O)c2ccc(Br)o2)c([N+](=O)[O-])c1	-5	45*	-34	-69	-3	nt
SMILES	FBA Mtb inh	GDH-TPI inh	PrP UTR inh	PrPC TRFRET	Y pestis TopoI	Mtb hypoxia rep
CCOC(=O)c1cc2c(nc1N)CC(C)(CC)OC2 (stereo unspecified)	112*	14	-33	5	-6	nt
CC1=CCC(C(=O)O)C(C(=O)Nc2ccc(-c3nc4ccc(C)cc4s3)cc2)C1 (stereo unspecified)	190*	37*	-83	6	14	-3
CC(=O)N1CCN(CCN=Cc2c(O)n(-c3ccc(C)cc3)c(=S)[nH]c2=O)CC1	-3	37*	-13	11	-1	1
COC(CC(O)CC(O)C(C)OCc1ccccc1)OC (stereo unspecified)	nt	nt	nt	nt	nt	0
CCOC(=O)c1ccc2[nH]c(C)c(CCC(C)=O)c(=O)c2c1	20	21	-16	1	-1	4
N#CC(C#N)=Cc1c[nH]c(=O)c(C#N)c1Nc1ccccc1	+	16	nt	-23	1	0
Cc1nc(N)sc1C(=O)N/N=C/c1ccco1	-1	38*	-30	1	-5	nt
O=[N+]([O-])c1ccc(Cl)c(C=NNC(=S)Nc2ccccc2)c1	nt	nt	nt	nt	nt	0
COc1cc(/C=N/N=C2/NC(=O)C(CC(=O)O)S2)ccc1OCc1ccc(Cl)cc1 (stereo unspecified)	-5	51*	-55	-4	7	nt
Nc1c(Cl)cc(C2=NCCn3c2c2ccc([N+](=O)[O-])cc2[n+]3[O-])cc1Cl	-3	7	-10	-17	-2	45*
O=C(N/N=C/c1ccc2c(c1)OCO2)c1ccccn1	-2	41*	-41	-6	7	nt
O=c1[nH]c(/C=C\c2ccc(O)c(Cl)c2)nc(O)c1[N+](=O)[O-]	-12	9	2	-16	-3	-2
COc1ccc(N=Nc2c(N)nn(C)c2N)cc1	-5	60*	-77	-11	-9	2
CC1C=C[C@](Cc2ccccc2)(C(=O)O)N1C(=O)c1ccccc1 (stereo partly specified)	nt	nt	nt	nt	nt	21
COc1ccc(COc2cc(-c3cccc(OC)c3)nc3ccc(NC(=O)c4ccc(C)cc4)cc23)cc1	16	20	-18	-10	-2	1
CC(C)c1ccc(C=NNC(=O)c2cccc(Cl)c2)cc1	nt	nt	nt	nt	nt	-6
CCOC(=O)C(=CNc1cc(OC)ccc1-n1cccc1)C(=O)OCC	13	36*	-24	2	4	-7
CC1CCCC(=O)CCCC=Cc2cc(O)cc(O)c2C(=O)O1 (stereo unspecified)	nt	nt	nt	nt	nt	2
CCSc1ccc(C2C3C(=O)N(CC)C(=O)C3[C@]3(C(=O)OC)CCCCN23)cc1 (stereo partly specified)	nt	nt	nt	nt	nt	11
CC(C)=CC(=O)OCC(=O)Nc1cccc([N+](=O)[O-])c1	-1	3	-1	-2	-3	4
CN(C)Cc1c(C(=O)N/N=C/C=C/c2ccccc2)nnn1-c1nonc1N	-2	34*	-14	7	3	nt
O=C(Nc1cccnc1Cl)c1cc2c(s1)-c1ccccc1OC2	153*	7	-30	7	24	9
CN1CCN(C(=O)c2ccc3c(=O)n(Cc4ccco4)c(=S)[nH]c3c2)CC1	-10	19	-24	-11	3	20
CCN(CC)C(=O)CSc1n[nH]c(=O)n1CCc1ccccc1	148*	-3	-2	6	-3	16
O=C1CCCCCN1C(=O)c1ccccc1	-2	-1	-19	0	1	9
SMILES	FBA Mtb inh	GDH-TPI inh	PrP UTR inh	PrPC TRFRET	Y pestis TopoI	Mtb hypoxia rep
CCN(CC)c1ccc(C(=O)OCC(=O)NC(C)(C)C)cc1	-2	57*	-14	3	8	3
c1ccc2c(c1)[nH]c1c(N3CCOCC3)ncnc12	13	20	-18	9	7	7
CC1(C)CC(NC(=O)Nc2ccc([N+](=O)[O-])cc2)CC(C)(C)N1	-1	32*	-4	-15	-3	8
COC(=O)C1=C(c2cccc(OC)c2OC)CC2CCC1N2C(=O)NCc1ccccc1 (stereo unspecified)	nt	nt	nt	nt	nt	8
Cc1c(Cl)cccc1NC(=O)CC1NCCNC1=O (stereo unspecified)	+	-9	-11	-3	-3	7
O=C(NCCn1cc(SCc2ccccc2)c2ccccc21)c1ccccc1F	1	0	-7	1	50*	11
CC1COc2c(N3CCN(C)CC3)c(F)cc3c(=O)c(C(=O)O)cn1c23 (stereo unspecified)	97*	25	-12	9	7	nt
COc1ccc(/C=N/NC(=O)c2c(C)nc3ccc(Br)cn23)cc1OC	-2	46*	-55	-6	7	nt
CC(C)N(C(=O)COC(=O)c1cncc(Br)c1)C(C)C	2	-5	-20	3	-1	8
